From PubChem BioAssay (NCI)
About 83,000 compounds went through this panel and 20% of them were active in at least one assay; those are over-represented in the sample as a whole.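 Results are percent growth after 48 hours of single-concentration exposure. 100 means growth as in untreated cells, lower positive values show inhibition; negative values down to -100 show cell death.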 Unmarked numbers belong to inactive results. Active and inactive are the calls of the source. The calls were made as follows: active = growth percent below 10; inactive = the rest.

Assays:
Assay in all cases: NCI-60 one-dose screen, 48 h (100 = growth as untreated, 0 = no growth, -100 = all killed)
Conditions in all cases: 10 µM unless noted
SK-MEL-2 melanoma = tested on: SK-MEL-2 melanoma
EKVX NSCLC = tested on: EKVX NSCLC
SN12C renal = tested on: SN12C renal
UO-31 renal = tested on: UO-31 renal
TK-10 renal = tested on: TK-10 renal
ACHN renal = tested on: ACHN renal
CAKI-1 renal = tested on: CAKI-1 renal
A498 renal = tested on: A498 renal
CCRF-CEM leukemia = tested on: CCRF-CEM leukemia
MOLT-4 leukemia = tested on: MOLT-4 leukemia
SR leukemia = tested on: SR leukemia
RPMI-8226 leukemia = tested on: RPMI-8226 leukemia
OVCAR-8 ovarian = tested on: OVCAR-8 ovarian
OVCAR-5 ovarian = tested on: OVCAR-5 ovarian
OVCAR-4 ovarian = tested on: OVCAR-4 ovarian
SK-OV-3 ovarian = tested on: SK-OV-3 ovarian
IGROV1 ovarian = tested on: IGROV1 ovarian
OVCAR-3 ovarian = tested on: OVCAR-3 ovarian
HS 578T breast = tested on: HS 578T breast
NCI/ADR-RES ovarian = tested on: NCI/ADR-RES ovarian

SMILES	growth (SK-MEL-2 melanoma) [%]	growth (EKVX NSCLC) [%]	growth (SN12C renal) [%]	growth (UO-31 renal) [%]	growth (TK-10 renal) [%]	growth (ACHN renal) [%]	growth (CAKI-1 renal) [%]	growth (A498 renal) [%]	growth (CCRF-CEM leukemia) [%]	growth (MOLT-4 leukemia) [%]	growth (SR leukemia)	growth (RPMI-8226 leukemia)	growth (OVCAR-8 ovarian) [%]	growth (OVCAR-5 ovarian) [%]	growth (OVCAR-4 ovarian) [%]	growth (SK-OV-3 ovarian) [%]	growth (IGROV1 ovarian) [%]	growth (OVCAR-3 ovarian) [%]	growth (HS 578T breast) [%]	growth (NCI/ADR-RES ovarian) [%]
CC(=O)OC[C@]12CCC(C)(C)C=C1[C@H]1CC[C@@H]3[C@@]4(C)CCCNC(C)(C)[C@@H]4CC[C@@]3(C)[C@]1(C)CC2	90.7	89.5	68.8	91.5	94.9	99.3	88.9	97.9	39.3	38.8	13.7%	-4.32% (active)	71.9	96.7	41.8	90.5	43.6	30.7	92.5	104
c1cc(NCCCCN2CCOCC2)c2ccc3c(ccc4c(NCCN5CCOCC5)ccnc43)c2n1	99.2	94.8	64.8	64.7	143	60.2	64.2	86.1	36.9	43.2	-7.92% (active)	98.2%	79.2	111	91.5	101	65.6	105	88.6	88.1
COC(=O)N/N=C/c1c[n+]([O-])c2ccccc2[n+]1[O-]	112	100	99.6	86.6	119	100	89.1	98	94	104	93.4%	94.3%	90.8	108	103	29.9	102	111	126	102
